High-throughput results: PubChem, several laboratories
Hits are enriched below; roughly 2.5% of the tested compounds scored in any of these assays.
Efflux pump inh: antifungal efflux pump inhibition, Nile Red retention. S. cerevisiae Candida pump triplex. 0.44% of 330,000 active. inhibition, % at 10 µM. AID 485275;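 active = plate passing quality check with inhibition over a set limit, or well fluorescence over plate mean plus 4 SD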;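 also: Nile Red retained in pooled yeast measured as flow cytometry median fluorescence; higher means more Nile Red kept so more efflux inhibition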
AI-2 QS modul: Vibrio harveyi AI-2 quorum sensing modulation. Vibrio harveyi JMH597 AI-2 luminescence/OD600 ratio, 9 h; stronger effect = lower value; strain lacks LuxN and CqsS sensors; 0 = neutral-control median. activity change, % at 7.5 µM. 0.4% of 300,000 active; in the data active = activity change below about -75%, passing the limit was not always enough;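 also: luminescence divided by OD600 gain over 9 h not by final OD600 alone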
V-ATPase pHluor: regulators of yeast V-ATPase proton transport | S. cerevisiae, pHLuorin cytosolic pH fluorescence | response, % at 10 µM | 0.37% of 350,000 active; in the data active = response mostly above about 7.3%, no sharp cut-off; inactive = mostly below about 5.4%; also: actives read high
ATG4B inhibitor: inhibitors of human ATG4B cysteine protease; 0.51% of 340,000 active; ATG4B cleavage of LC3-PLA2, NBD-HPC fluorescence, 1 h; inhibition, % at 8.33 µM; in the data active = inhibition above about 40%
Target sequence (Q9Y4P1 whole entry, looked up): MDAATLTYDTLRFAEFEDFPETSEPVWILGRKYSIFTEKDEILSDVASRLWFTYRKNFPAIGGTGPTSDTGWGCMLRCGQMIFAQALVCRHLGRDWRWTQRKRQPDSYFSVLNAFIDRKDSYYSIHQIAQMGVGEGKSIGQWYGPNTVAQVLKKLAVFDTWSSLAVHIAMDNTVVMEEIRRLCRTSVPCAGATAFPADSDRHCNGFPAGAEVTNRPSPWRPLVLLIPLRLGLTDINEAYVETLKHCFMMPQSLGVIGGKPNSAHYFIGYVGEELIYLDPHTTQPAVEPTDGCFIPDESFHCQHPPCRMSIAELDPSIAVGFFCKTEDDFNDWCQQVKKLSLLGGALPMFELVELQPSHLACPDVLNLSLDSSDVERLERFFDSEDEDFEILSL
SUMO Mot1 rescue: inhibitors of SUMOylation pathway: yeast Mot1-301 growth rescue; S. cerevisiae Mot1-301 growth rescue, ATP luminescence, 38.5C; percent above DMSO median, 100 means doubled; growth rescue, % at 18.8 µM; 1% of 320,000 active; AID 2716;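 active = every valid replicate shows activation above 250% relative to neutral control wells; inactive = the rest, any valid replicate at or below 250%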
Yeast Mot1 SUMO: SUMO pathway inhibitors in yeast Mot1-301 growth | growth activity, percent, % at 42 µM | S. cerevisiae Mot1-301 galactose growth, ATP luminescence, 24 h; -100 = growth of slx-deleted rescue strain | shares compounds with SUMO Mot1 rescue | AID 493004 | 2,300 tested, under 10 active;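 active = Signal drops as the depositor expects, and the fitted half-maximal dose is no more than ten times the top valid tested dose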;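 also: more negative values mean stronger growth rescue toward the control strain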
Large screens that a line does not name were inactive (follow-up assays come after a bar, where shown).

N#CCC(=O)N/N=C/c1ccc(OS(=O)(=O)c2ccccc2)cc1	SUMO Mot1 rescue 845.8 | Yeast Mot1 SUMO inactive
N#CCSc1nc2c(cc1C#N)CCCCCC2	none (no result: AI-2 QS modul)
Cc1c(NC(=O)c2cc3ccccc3o2)cccc1-n1cnnn1	none (no result: Efflux pump inh, AI-2 QS modul, ATG4B inhibitor, SUMO Mot1 rescue)
O=C(NCC1CCCO1)c1nn2c(C(F)(F)F)cc(-c3cc(Br)cs3)nc2c1Br (stereo not given)	SUMO Mot1 rescue 472 | Yeast Mot1 SUMO inactive
O=C(c1ccco1)N1CCN(C(c2cccs2)c2nnnn2C2CCCCC2)CC1 (stereo not given)	none
O=C(NN1C(=O)C2C3C=CC(C3)C2C1=O)c1ccccc1 (stereo not given)	none
O=C(c1ccncc1)N1CCN(C2CCCCC2)CC1	none
CCOC(=O)C1=NNC2C(=O)N(Cc3ccccc3)C(=O)C12 (stereo not given)	none
CN(C)c1oc(-c2ccccc2Cl)nc1S(=O)(=O)c1ccccc1	SUMO Mot1 rescue 636 | Yeast Mot1 SUMO inactive
O=C(CSc1nc2ccccc2o1)Nc1nc2ccc(Br)cc2s1	none
CC(=O)Nc1ccc(NC(=O)CCNC(=O)c2ccccc2Cl)cc1	none
CN(C(=O)CSc1nnc(-c2cccc(F)c2)n1N)C1CCS(=O)(=O)C1 (stereo not given)	SUMO Mot1 rescue 400.9 | Yeast Mot1 SUMO inactive
COC(=O)c1cccc(NC(=O)c2ccc[n+]([O-])c2)c1	SUMO Mot1 rescue 561.0 | Yeast Mot1 SUMO inactive
O=C(/C=C/c1ccccc1[N+](=O)[O-])OCC(=O)c1ccccc1	none
N#C/C(=N\Nc1cccc(F)c1)C(=N)N1CCCCCC1	SUMO Mot1 rescue 605 | Yeast Mot1 SUMO inactive
CCCCn1c(=N)n(CC(O)COc2ccccc2)c2ccccc21 (stereo not given)	none
Cc1cnc(C(=O)OC(C)C(=O)NCc2ccccc2)cn1 (stereo not given)	none (no result: AI-2 QS modul)
CCn1c(N2CCN(S(=O)(=O)c3ccc(F)cc3)CC2)nc2ccccc21	none
CC(C)c1ccc(-c2cc(C(=O)N3CCOCC3)c3cc(Br)ccc3n2)cc1	SUMO Mot1 rescue 614.2 | Yeast Mot1 SUMO inactive
O=c1[nH]cnc2sc3c(c12)CCC3	SUMO Mot1 rescue 625.8 | Yeast Mot1 SUMO inactive
COC(=O)c1ccc(CN2CCN(C3CCCCC3)C(CCO)C2)cc1 (stereo not given)	SUMO Mot1 rescue 403.2 | Yeast Mot1 SUMO inactive
Cc1ccc(Cn2ccc(NC(=O)c3nn(C)cc3Cl)n2)cc1	none
N#C/C(=C\c1ccc(-c2nc3ccccc3s2)o1)C(N)=O	none
CCOc1ccc(NC(=O)CSc2nnc(Cc3csc(C)n3)o2)cc1	SUMO Mot1 rescue 777.2 | Yeast Mot1 SUMO inactive
CCc1nc2ccc(C(=O)N3CCN(CC)CC3)cc2nc1CC	SUMO Mot1 rescue 967 | Yeast Mot1 SUMO inactive
COCCn1c(=NC(=O)c2ccc(S(=O)(=O)N3CCOCC3)cc2)sc2cc(S(N)(=O)=O)ccc21	SUMO Mot1 rescue 551.5 | Yeast Mot1 SUMO inactive
COc1ccc(C(=O)NCc2nnc(SCC(=O)Nc3nc4ccccc4s3)o2)cc1OC	none
CC(C)Sc1ccc(C(=O)Nc2ccc(F)cc2F)cn1	SUMO Mot1 rescue 537 | Yeast Mot1 SUMO inactive
CCOc1ccc(Br)cc1S(=O)(=O)N1CCC(C(N)=O)CC1	SUMO Mot1 rescue 438 | Yeast Mot1 SUMO inactive
Cc1ccc(-n2nc3cc(C)c(N)cc3n2)cc1	none
Cc1ccc(/C=C/S(=O)(=O)NCC(=O)OCC(=O)N2CC(=O)Nc3ccccc32)cc1	none
Cc1noc(C)c1Cc1ccc(O)cc1	SUMO Mot1 rescue 472.1 | Yeast Mot1 SUMO inactive
COCc1c(C(=O)OCC(=O)c2ccc[nH]2)oc2ccccc12	none (no result: AI-2 QS modul)
Fc1ccccc1Cn1nnc2c(-n3ccnc3)ncnc21	none
CCOc1ccc(NC(=O)COC(=O)CC2CC3CCC2C3)cc1 (stereo not given)	none (no result: AI-2 QS modul)
CCOc1ccc(C(=O)N/N=C/c2ccc(-c3ccc(S(=O)(=O)Nc4ncccn4)cc3)o2)cc1	none
Cc1nn(CC(=O)Nc2ccccn2)c(C)c1[N+](=O)[O-]	SUMO Mot1 rescue 423.8 | Yeast Mot1 SUMO inactive
CCNC(=O)NC(C(=O)OC)C12CC3CC(CC(C3)C1)C2 (stereo not given)	SUMO Mot1 rescue 562.3 | Yeast Mot1 SUMO inactive
Cc1cnc(C(=O)OCC(=O)Nc2ccc(C)c(S(=O)(=O)N(C)C)c2)cn1	SUMO Mot1 rescue 669 | Yeast Mot1 SUMO inactive
CCN(Cc1ccccc1)Cc1ccc(OCc2ccccc2)c(OC)c1	SUMO Mot1 rescue 365.4 | Yeast Mot1 SUMO inactive
O=C(c1cc(-c2ccccc2)nc2ccccc12)N1CCOCC1	none
CC(CCc1ccccc1)NC(=O)c1cccs1 (stereo not given)	none
CC(=O)NCc1c(Cl)cccc1-n1cccc1	SUMO Mot1 rescue 785.2 | Yeast Mot1 SUMO inactive
CC1(C)CC(=O)C(CC2CCCCC2=O)C(=O)C1 (stereo not given)	SUMO Mot1 rescue 575.4 | Yeast Mot1 SUMO inactive
CC(C)C(=O)Nc1ccc(NC(=S)NC(=O)c2ccccc2F)cc1	SUMO Mot1 rescue 495 | Yeast Mot1 SUMO inactive
CC1CC(C)CN(C(=O)c2cc3cc(Br)cc(Br)c3o2)C1 (stereo not given)	none
O=C(NCc1ccco1)C1CC(=O)N(c2ccc(Cl)cc2)C1 (stereo not given)	SUMO Mot1 rescue 648.3 | Yeast Mot1 SUMO inactive
CC(C)c1cccc(OCCCCN(C)C)c1	SUMO Mot1 rescue 568.1 | Yeast Mot1 SUMO inactive
COCCNC(=O)C(=O)NCC1OCCN1C(=O)c1ccc(Cl)cc1 (stereo not given)	SUMO Mot1 rescue 525.5 | Yeast Mot1 SUMO inactive
Cc1ccc(C)n1N1C(=O)/C(=C\c2ccc(Cl)cc2)SC1=S	none
CCOC(=O)c1sc(NC(=O)CSc2n[nH]c(-c3ccc(Cl)cc3Cl)n2)c(C#N)c1C	SUMO Mot1 rescue 459.2 | Yeast Mot1 SUMO inactive
CCN1CCSc2ccc(C(=O)NCc3ccccc3Br)cc21	none
O=C(CCNC(=O)c1ccccc1)Nc1cccnc1	SUMO Mot1 rescue 455 | Yeast Mot1 SUMO inactive
O=C(NC1CCCCCC1)c1ccc[nH]c1=S	none (no result: SUMO Mot1 rescue)
Cc1[nH]c2ccccc2c1/C=C/c1nc2ccccc2c(=O)n1-c1cccc([N+](=O)[O-])c1	none
CCCCn1c(N)c(N(CCOC)C(=O)COC(=O)C(C)(C)Oc2ccc(Cl)cc2)c(=O)[nH]c1=O	none
C/C(CC(=O)NC1CCCCC1)=N\NC(=O)Cc1ccc(-c2ccccc2)cc1	SUMO Mot1 rescue 437 | Yeast Mot1 SUMO inactive
CCCn1c(=O)n(C)c(=O)c2c(SCC(=O)NCC(c3ccccc3)N(C)C)nc(CC(C)C)nc21 (stereo not given)	none
O=C(CSc1nnc(-c2ccncc2)o1)N1CCCCCC1	none (no result: Efflux pump inh, SUMO Mot1 rescue)
